The target of assay [1] is RAC-alpha serine/threonine-protein kinase (Homo sapiens) (UniProt P31749). Conditions: at 0.1 µM.
For assay [2] the target is unchanged. Conditions: at 1 µM.
Assay [3] addresses RAC-beta serine/threonine-protein kinase (Homo sapiens) (UniProt P31751). Conditions: at 0.1 µM.
For assay [4] the target is unchanged. Conditions: at 1 µM.
The target of assay [5] is RAC-gamma serine/threonine-protein kinase (Homo sapiens) (UniProt Q9Y243). Conditions: at 0.1 µM.
The target is the same in assay [6]. Conditions: at 1 µM.
Assay [7] concerns the target G protein-coupled receptor kinase 6 (Homo sapiens) (UniProt P43250). Conditions: at 0.1 µM.
Assay [8] has the same target. Conditions: at 1 µM.
Assay [9] addresses T1, Rhodopsin kinase GRK7 (Homo sapiens) (UniProt Q8WTQ7).
T1 sequence (whole entry): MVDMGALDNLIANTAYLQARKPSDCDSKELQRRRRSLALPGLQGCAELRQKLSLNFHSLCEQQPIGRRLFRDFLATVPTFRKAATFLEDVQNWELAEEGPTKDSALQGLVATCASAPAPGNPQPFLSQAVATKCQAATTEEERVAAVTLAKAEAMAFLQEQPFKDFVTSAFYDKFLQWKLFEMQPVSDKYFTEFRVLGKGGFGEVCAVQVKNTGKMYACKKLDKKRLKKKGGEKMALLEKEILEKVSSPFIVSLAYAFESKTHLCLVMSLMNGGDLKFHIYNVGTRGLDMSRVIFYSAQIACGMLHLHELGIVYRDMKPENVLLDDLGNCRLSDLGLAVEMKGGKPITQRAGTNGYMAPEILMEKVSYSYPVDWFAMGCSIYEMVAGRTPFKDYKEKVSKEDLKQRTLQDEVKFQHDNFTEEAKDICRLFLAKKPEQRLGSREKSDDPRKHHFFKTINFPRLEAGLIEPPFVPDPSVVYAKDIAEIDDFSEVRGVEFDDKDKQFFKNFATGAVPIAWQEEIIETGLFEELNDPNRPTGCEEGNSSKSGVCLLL
Conditions: at 0.1 µM.

Assay [10] has as its target T1, Rhodopsin kinase GRK7 (Homo sapiens). Conditions: at 1 µM.
Assay [11] deals with Serine/threonine-protein kinase MRCK alpha (Homo sapiens) (UniProt Q5VT25). Conditions: at 0.1 µM.
Assay [12] has the same target. Conditions: at 1 µM.
Assay [13] addresses Serine/threonine-protein kinase MRCK beta (Homo sapiens) (UniProt Q9Y5S2). Conditions: at 0.1 µM.
The target is the same in assay [14]. Conditions: at 1 µM.
The target of assay [15] is Ribosomal protein S6 kinase alpha-5 (Homo sapiens) (UniProt O75582). Conditions: at 0.1 µM.
Assay [16] has the same target. Conditions: at 1 µM.
Assay [17] deals with Ribosomal protein S6 kinase alpha-4 (Homo sapiens) (UniProt O75676). Conditions: at 0.1 µM.
Assay [18] has the same target. Conditions: at 1 µM.
Assay [19] addresses Ribosomal protein S6 kinase beta-1 (Homo sapiens) (UniProt P23443). Conditions: at 0.1 µM.
Assay [20] shares this target. Conditions: at 1 µM.

Here are results for eight molecules from ChEMBL document CHEMBL1961873, “Compounds: GSK PKIS; Assays: Nanosyn kinase panel” (2012).

The structures appear in SMILES notation.

Serine/threonine-protein kinase MRCK beta (Homo sapiens), sequence (Q9Y5S2 whole entry): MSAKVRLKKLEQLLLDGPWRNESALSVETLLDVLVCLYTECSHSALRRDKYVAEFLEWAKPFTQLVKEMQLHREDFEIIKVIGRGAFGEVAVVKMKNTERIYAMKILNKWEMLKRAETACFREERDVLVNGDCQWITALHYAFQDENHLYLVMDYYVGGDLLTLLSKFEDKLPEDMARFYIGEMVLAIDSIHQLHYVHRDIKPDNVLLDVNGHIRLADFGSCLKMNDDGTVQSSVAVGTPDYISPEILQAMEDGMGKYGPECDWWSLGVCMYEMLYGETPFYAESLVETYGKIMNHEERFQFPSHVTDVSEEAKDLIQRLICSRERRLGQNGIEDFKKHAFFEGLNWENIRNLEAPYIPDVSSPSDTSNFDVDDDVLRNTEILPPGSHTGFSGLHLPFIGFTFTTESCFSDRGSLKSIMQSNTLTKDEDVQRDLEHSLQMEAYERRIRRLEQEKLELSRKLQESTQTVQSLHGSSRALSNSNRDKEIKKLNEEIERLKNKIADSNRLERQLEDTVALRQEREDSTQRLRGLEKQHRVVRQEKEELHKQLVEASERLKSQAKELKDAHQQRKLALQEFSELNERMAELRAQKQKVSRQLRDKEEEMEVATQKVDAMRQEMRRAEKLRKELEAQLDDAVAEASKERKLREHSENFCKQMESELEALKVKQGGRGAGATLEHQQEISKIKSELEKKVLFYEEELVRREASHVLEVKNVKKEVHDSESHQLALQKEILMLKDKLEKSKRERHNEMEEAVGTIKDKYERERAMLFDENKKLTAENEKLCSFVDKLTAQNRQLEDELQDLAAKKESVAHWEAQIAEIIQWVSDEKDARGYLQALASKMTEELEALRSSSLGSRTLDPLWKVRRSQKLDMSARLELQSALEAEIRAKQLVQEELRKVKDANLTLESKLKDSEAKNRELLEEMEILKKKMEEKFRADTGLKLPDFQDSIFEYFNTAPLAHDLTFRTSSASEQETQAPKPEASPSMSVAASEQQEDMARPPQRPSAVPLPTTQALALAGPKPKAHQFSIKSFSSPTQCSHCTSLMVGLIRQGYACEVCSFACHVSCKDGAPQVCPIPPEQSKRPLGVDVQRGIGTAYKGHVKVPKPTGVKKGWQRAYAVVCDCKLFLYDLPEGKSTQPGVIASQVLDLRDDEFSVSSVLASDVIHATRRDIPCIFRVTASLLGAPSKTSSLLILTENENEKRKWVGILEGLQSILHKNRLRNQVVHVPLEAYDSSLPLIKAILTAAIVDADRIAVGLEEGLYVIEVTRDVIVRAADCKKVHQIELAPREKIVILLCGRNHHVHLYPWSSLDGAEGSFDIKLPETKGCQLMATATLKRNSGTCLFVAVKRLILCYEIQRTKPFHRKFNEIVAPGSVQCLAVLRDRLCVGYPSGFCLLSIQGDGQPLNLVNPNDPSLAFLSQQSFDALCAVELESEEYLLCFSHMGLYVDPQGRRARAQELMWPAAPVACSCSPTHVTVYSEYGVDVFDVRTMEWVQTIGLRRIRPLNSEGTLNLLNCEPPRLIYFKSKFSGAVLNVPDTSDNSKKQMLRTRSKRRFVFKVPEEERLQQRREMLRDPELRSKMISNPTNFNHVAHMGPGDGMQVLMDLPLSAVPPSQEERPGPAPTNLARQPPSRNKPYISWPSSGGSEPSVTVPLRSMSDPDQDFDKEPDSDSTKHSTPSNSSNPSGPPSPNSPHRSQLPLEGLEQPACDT
RAC-beta serine/threonine-protein kinase (Homo sapiens), sequence (P31751 whole entry): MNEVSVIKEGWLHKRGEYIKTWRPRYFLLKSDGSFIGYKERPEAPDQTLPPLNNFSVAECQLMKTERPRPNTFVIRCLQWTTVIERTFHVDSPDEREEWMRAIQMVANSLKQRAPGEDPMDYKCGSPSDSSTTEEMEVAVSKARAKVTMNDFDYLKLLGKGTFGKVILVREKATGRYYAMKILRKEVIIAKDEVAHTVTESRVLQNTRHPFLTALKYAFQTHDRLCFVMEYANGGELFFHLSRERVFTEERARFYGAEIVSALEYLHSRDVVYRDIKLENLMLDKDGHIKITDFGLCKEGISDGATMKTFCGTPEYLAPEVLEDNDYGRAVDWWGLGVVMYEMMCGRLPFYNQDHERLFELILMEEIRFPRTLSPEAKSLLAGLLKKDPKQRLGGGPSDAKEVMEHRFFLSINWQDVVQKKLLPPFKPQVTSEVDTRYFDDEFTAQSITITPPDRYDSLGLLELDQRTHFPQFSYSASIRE
G protein-coupled receptor kinase 6 (Homo sapiens), sequence (P43250 whole entry, looked up): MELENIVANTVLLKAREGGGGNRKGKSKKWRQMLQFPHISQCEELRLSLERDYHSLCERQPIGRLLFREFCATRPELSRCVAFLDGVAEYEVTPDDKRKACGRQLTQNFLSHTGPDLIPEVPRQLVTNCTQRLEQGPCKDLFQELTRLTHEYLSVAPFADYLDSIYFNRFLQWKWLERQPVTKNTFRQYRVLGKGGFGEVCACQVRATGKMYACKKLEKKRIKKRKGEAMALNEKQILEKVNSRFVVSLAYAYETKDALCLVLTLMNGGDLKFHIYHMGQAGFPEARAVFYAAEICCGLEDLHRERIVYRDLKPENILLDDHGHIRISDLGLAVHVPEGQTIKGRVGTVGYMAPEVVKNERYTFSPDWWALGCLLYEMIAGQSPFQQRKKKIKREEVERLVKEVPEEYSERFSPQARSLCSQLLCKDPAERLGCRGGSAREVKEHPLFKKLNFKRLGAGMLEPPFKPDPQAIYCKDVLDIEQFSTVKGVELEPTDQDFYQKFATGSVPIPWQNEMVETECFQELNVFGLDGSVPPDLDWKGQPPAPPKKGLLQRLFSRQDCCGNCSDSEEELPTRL
RAC-alpha serine/threonine-protein kinase (Homo sapiens), sequence (P31749 whole entry): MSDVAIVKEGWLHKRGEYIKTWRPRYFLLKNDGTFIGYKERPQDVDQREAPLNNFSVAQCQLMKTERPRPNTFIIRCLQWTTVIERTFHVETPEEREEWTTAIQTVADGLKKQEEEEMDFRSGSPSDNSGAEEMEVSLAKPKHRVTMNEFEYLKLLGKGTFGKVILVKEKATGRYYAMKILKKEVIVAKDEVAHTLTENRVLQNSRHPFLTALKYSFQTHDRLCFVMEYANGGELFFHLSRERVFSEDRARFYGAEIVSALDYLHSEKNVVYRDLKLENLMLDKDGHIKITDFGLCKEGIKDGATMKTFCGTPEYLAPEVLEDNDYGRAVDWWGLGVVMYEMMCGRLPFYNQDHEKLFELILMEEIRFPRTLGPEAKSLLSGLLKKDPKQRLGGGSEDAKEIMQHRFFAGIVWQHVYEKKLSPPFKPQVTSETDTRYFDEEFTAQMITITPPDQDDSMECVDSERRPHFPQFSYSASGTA
Serine/threonine-protein kinase MRCK alpha (Homo sapiens), sequence (Q5VT25 whole entry): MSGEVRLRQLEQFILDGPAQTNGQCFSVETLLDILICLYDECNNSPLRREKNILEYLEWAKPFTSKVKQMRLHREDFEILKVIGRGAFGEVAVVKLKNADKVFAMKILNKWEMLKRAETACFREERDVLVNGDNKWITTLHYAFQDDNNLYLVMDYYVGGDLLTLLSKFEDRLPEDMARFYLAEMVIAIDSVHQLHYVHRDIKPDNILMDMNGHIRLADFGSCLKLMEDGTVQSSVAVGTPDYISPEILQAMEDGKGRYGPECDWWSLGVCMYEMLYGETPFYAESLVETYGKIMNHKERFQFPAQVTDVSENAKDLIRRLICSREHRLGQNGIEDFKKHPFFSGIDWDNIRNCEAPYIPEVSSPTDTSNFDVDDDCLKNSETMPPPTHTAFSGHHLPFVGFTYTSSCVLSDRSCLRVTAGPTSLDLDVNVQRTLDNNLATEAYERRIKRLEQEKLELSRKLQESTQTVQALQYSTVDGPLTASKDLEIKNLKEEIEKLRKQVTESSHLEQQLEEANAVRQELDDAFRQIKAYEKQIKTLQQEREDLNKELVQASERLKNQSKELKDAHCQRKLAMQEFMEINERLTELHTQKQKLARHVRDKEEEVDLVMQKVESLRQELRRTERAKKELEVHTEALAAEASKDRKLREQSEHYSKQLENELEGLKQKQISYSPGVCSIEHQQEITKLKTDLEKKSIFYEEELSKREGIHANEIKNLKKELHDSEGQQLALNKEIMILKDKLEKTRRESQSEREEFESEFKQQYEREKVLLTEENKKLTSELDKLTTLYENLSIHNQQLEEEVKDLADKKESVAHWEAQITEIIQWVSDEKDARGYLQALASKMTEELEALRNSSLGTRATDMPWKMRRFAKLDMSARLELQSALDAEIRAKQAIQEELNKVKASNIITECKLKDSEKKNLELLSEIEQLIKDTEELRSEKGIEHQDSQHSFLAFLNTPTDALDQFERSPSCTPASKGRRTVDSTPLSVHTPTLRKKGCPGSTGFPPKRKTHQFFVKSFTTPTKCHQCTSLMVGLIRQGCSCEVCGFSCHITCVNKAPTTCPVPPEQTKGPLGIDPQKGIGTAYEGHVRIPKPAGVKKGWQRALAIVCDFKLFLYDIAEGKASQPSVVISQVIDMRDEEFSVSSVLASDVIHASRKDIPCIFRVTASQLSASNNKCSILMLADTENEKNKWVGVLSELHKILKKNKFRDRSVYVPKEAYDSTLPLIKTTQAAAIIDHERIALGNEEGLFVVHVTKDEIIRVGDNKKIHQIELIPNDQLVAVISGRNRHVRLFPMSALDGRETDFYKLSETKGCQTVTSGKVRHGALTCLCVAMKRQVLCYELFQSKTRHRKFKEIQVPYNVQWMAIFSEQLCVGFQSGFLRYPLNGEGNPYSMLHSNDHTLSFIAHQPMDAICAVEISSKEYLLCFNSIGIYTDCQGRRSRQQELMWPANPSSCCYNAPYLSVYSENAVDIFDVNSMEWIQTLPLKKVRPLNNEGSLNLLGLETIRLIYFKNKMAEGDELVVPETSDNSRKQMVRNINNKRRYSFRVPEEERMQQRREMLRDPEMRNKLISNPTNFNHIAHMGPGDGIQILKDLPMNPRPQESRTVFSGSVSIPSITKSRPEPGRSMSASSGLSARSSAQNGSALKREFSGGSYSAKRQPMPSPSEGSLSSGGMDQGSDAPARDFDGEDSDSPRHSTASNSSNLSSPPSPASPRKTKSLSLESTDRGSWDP

The term inhibition denotes the relative decrease from the control value, in per cent. With `NC(=O)c1cc(-c2ccncc2)cc(-c2ccccc2)c1N`, the inhibition amounted to 0.73% in [1]; 0.01% in assay [2]; 1.93% in [3]; 2.56% in assay [4]; 0.25% in [5]; 3.46% in assay [6]. The inhibition is 3.52% in [7]; 3.56% in assay [8]; 5.22% in [9]; 9.17% in assay [10]; 0.84% in assay [11]; -0.04% in [12]. Besides, the inhibition in assay [13] was 1.07%; in assay [14], 2.4%; in assay [15], -1.53%; in assay [16] it was 0.93%; in [17], 2.32%; in assay [18], 3.43%. In addition, the inhibition in assay [19] came out at 3.54%; in [20], 2.1%.

As for `O=C1NC(=O)C(c2cccc(Cl)c2)=C1Nc1ccc(Cl)c(C(=O)O)c1`, the inhibition worked out at 0.08% in [1]; 1.15% in assay [2]; 1.52% in assay [3]; 0.7% in assay [4]; 1.61% in assay [5]; 0.58% in assay [6]. Also, the inhibition came out at 4.67% in [7]; 8.66% in [8]; 13.2% in assay [9]; 9.31% in assay [10]; 1.43% in assay [11]; 4.38% in [12]. The inhibition is 0.15% in assay [13]; -0.05% in [14]; 3.03% in assay [15]; 2.1% in assay [16]; 2.51% in assay [17]; 2.85% in assay [18]. Also, the inhibition came out at 0.51% in assay [19] and 1.96% in assay [20].

As to `Nc1nccc(-c2c(-c3ccc(F)cc3)ncn2C2CCC(O)CC2)n1` (stereo not given), the inhibition in [1] was -1.5%; in assay [2] it was -1.14%; in assay [3] it was -2.08%; in [4] it was -1.44%; in assay [5], -1.82%; in assay [6], 0.5%. For the same molecule, the inhibition in [7] is 1.78%; in [8], -1.92%; in assay [9], -3.24%; in assay [10] it was -1.89%; in assay [11], -0.25%; in assay [12] it was -0.81%. The inhibition in assay [13] is 0.88%; in assay [14], 0.56%; in [15], -1.03%; in assay [16], -0.24%; in assay [17] it was -1.62%; in [18], -0.73%. The inhibition in assay [19] is -1.59%; in assay [20], -1.84%.

In the case of `NC(=O)c1cc(-c2ccc(F)cc2)cc(-c2ccncc2)c1N`, the inhibition in [1] came to 0.92%; in assay [2] it was 1.2%; in assay [3], 1.95%; in assay [4], 2.01%; in [5], 2.01%; in assay [6] it was 4.31%. The inhibition in [7] is 5.99%; in [8], 6.88%; in assay [9], 2.49%; in assay [10], 11.1%; in [11], -1.04%; in assay [12], -1.25%. The inhibition in [13] was -1.54%; in assay [14], -2.26%; in assay [15], 2.2%; in [16] it was 1.39%; in assay [17], 2.03%; in assay [18] it was 2.52%. For the same molecule, the inhibition was 1.5% in assay [19] and 2.24% in assay [20].

For `c1ccc(Oc2ccc(Nc3ncc(-c4ccccc4)o3)cc2)cc1`, the inhibition is 0.05% in assay [1]; 0.39% in assay [2]; 0.18% in assay [3]; 0.15% in assay [4]; -0.09% in [5]; 1.21% in [6]. In addition, the inhibition is 2.54% in assay [7]; 0.81% in assay [8]; 2.37% in assay [9]; 2% in assay [10]; -0.31% in assay [11]; 1.06% in assay [12]. Besides, the inhibition came to 0.44% in [13]; 3.62% in assay [14]; 0.98% in [15]; 3.6% in assay [16]; 1.31% in assay [17]; 3.78% in [18]. Besides, the inhibition in assay [19] was 0.11%; in [20], -0.31%.

Turning to `Fc1ccc(-c2ncn(C3CCNCC3)c2-c2ccnc(Oc3ccc(F)c(F)c3)n2)cc1`, the inhibition was -3% in [1]; -3.59% in assay [2]; -3.3% in assay [3]; -2.56% in assay [4]; -2.6% in assay [5]; -1.9% in assay [6]. Further, the inhibition was -0.72% in [7]; 2.05% in assay [8]; 9.11% in assay [9]; 1.73% in [10]; -3.08% in assay [11]; -2.58% in assay [12]. For the same molecule, the inhibition in assay [13] was -0.68%; in [14], -0.35%; in assay [15] it was 0.54%; in assay [16] it was -0.7%; in assay [17], 3.37%; in [18], 4.69%. Moreover, the figures for the inhibition in assay [19] and in assay [20] were 0.73% and 0.63%, respectively.

On to `Cc1ccc(NC(=O)c2ccoc2)cc1-c1ccc(C(=O)NCC2CC2)cc1`, for which the inhibition was 0.37% in [1]; 0.55% in assay [2]; 0.88% in assay [3]; 1.23% in assay [4]; 0.72% in assay [5]; 1.87% in [6]. The inhibition in assay [7] is -0.54%; in assay [8], 1.27%; in assay [9], 3.35%; in assay [10] it was -1.36%; in [11], -2.51%; in [12], -2.81%. Also, the inhibition is -0.56% in assay [13]; -1.77% in [14]; 0.76% in assay [15]; -1.39% in assay [16]; 1.78% in assay [17]; -0.44% in assay [18]. The inhibition is -0.57% in assay [19] and -1.48% in assay [20].

Take `NC(=O)Cc1ccccc1Oc1nccc(-c2c(-c3ccc(F)cc3)ncn2C2CCNCC2)n1`: the inhibition in assay [1] amounted to 0.16%; in [2], 0.12%; in assay [3], 1.23%; in [4], 0.29%; in [5] it was 0.15%; in assay [6], 1.21%. For the same molecule, the inhibition was -1.33% in assay [7]; -0.72% in assay [8]; 1% in assay [9]; 1.09% in assay [10]; 0.16% in [11]; -0.52% in assay [12]. For the same molecule, the inhibition is -0.05% in assay [13]; 1.05% in assay [14]; 2.22% in assay [15]; 1.53% in assay [16]; -1.39% in assay [17]; 1.64% in [18]. In addition, the inhibition in assay [19] was determined as 0.73%; in assay [20], 1.27%.
